Bioassay records: PubChem, National Center for Advancing Translational Sciences (NCATS)
ELG1 DNA repair – blocks ELG1-dependent DNA repair in HEK293T cells; HEK293T ELG1-luciferase reporter, luminescence, 16 h; DNA damage induced by 5-fluorouridine; Potency, µM (doses to about 46.1 µM), for the others: top-dose activity change, negative = inhibition, usual class: inhibitors; 2.3% of 330,000 active; further: potency means the concentration at half of the fitted maximal effect; nearly all actives have a fitted effect of over 55% in size
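Cells (2,000 per well) received 5-fluorouridine plus test compound or DMSO and were incubated 16 hr at 37 °C, 5% CO2. Luciferase activity was read by luminescence 30 min after ONE-Glo addition; signal suppression marked inhibition of damage-induced ELG1 function.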
Giardia kill – kills Giardia lamblia; Giardia lamblia trophozoite viability; activity change, % at 7.66 µM, hits read low; 0.15% of 340,000 active; AID 540267; in the data active means activity change below about -80%; inconclusive means between about -30% and that limit;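 further: parasites exposed to compound for two days anaerobically before the ATP read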
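Killing of trophozoites was scored by loss of ATP luminescence after a 48 hrs anaerobic exposure to compounds at 37 deg C, using 100 cells per well.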
Coupling enz – counter-screen for Giardia aldolase inhibitors: coupling enzyme system. coupling enzyme system counterscreen, AmpLite Red fluorescence. 0.67% of 290,000 active. activity change, negative = inhibition, % at 58.2 µM, hits read low; in the data active means activity change below about -30%
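Final compound at 57.5 uM, incubated 10 min at RT with coupling enzyme reagent (glyceraldehyde-3-phosphate), then 20 min with substrate and AmpLite Red detection. Fluorescence read at 525/598 nm; tests interference with the coupling assay, not aldolase inhibition.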
Sfp inh – Sfp phosphopantetheinyl transferase inhibition | Biochemical Sfp PPTase activity, qHTS | AID 1490 | Potency, µM, without a hit: largest response in the series, negative = inhibition, actives largely listed as inhibitors | 3.5% of 310,000 active | Q9F4F7;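 further: the enzyme is Sfp with the accession as filed and its product quenches rhodamine fluorescence; potency means the concentration at half of the fitted maximal effect; 0% = enzyme reaction without inhibitor and -100% = no enzyme wells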
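Fluorescence-quenching assay with 15 nM Sfp, 5 uM rhodamine-CoA and 12.5 uM BHQ-2-labelled ybbR peptide in pH 7.6 Hepes/MgCl2 buffer. Enzyme was pre-incubated with compound for 15 min at room temperature. Rate was taken from the 30-min fluorescence change (525/598 nm).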
Starred values were filed as active, the others as inactive; ? = inconclusive; · = not tested or not shown; ! = a repeat was not active. Compounds with a hit are over-represented: about 5.5% of the library has one in this group of screens. Unless noted, the call rests on the fitted dose curve; in most records, active means well fitted curve in the direction sought with a large enough effect; inconclusive means small, poorly fitted or top-dose-only effect, or another doubt; inactive means no such curve, though single readings can be large; an effect the other way counts as inactive or inconclusive. Unless noted, on the % scale 0 is the no-effect control and ±100 the full control effect.

SMILES	ELG1 DNA repair	Giardia kill	Coupling enz	Sfp inh
Cc1ccc(/C=c2/sc3n(c2=O)CCCN=3)o1	?	-6	-24	20µM*
CC1CCCC(C)N1CCOc1cc(N)ccc1C#N (stereo not given)	·	-7	·	·
CCOC(=O)C(=O)Nc1nc(-c2ccccc2)c(-c2ccccc2)o1	1%	-7	10	6%
CCOC(=O)C(=Cc1ccc(OCc2ccc([N+](=O)[O-])cc2)c(OC)c1)C(=O)OCC	18µM*	-7	-7	10%
CC1(C)Cc2c(C#N)c(SCC(=O)c3ccccc3)nc(N3CCOCC3)c2CO1	1.3µM*	-5	-6	14µM*
CS(=O)(=O)N1CCc2cc(-c3csc(NC(=O)Cc4cccs4)n3)ccc21	5.8µM*	3	-4	18%
Cc1ccc(-c2nc(CS(=O)CC(=O)N3CCN(c4ccccc4)CC3)c(C)o2)cc1 (stereo not given)	-3%	14	·	0%
CCC(CC)c1nnc(NC(=O)c2cccc(S(=O)(=O)N3CCOCC3)c2)s1	?	0	·	·
O=C(COc1ccc(Nc2ccccc2)cc1)Nc1ccncc1	18µM*	-7	·	·
Cc1cc(C2=CC(=O)C[C@H](c3ccc4c(c3)OCO4)C2)ccc1F	?	4	·	·
Cc1nc2ccccn2c1-c1csc(Nc2cccc(C(=O)O)c2)n1	1%	-1	-4	79µM*
COc1ccc(OCC(=O)N2CCN(c3nnc(-c4ccccc4)c4ccccc34)CC2)cc1	16µM*	33	2	3%
CC(=O)Nc1ccc(S(=O)(=O)N2CCCC(C(=O)N3CCN(c4ccccc4)CC3)C2)cc1 (stereo not given)	21µM*	4	3	9%
COc1cc(/C=C/C(=O)c2ccc([N+](=O)[O-])o2)ccc1O	?	-12	·	·
Fc1ccc(Nc2nc(N3CCOCC3)nc(N3CCOCC3)n2)cc1Cl	?	35	·	-22%
Cc1ccc(CS/C(Nc2ccccc2C)=C(\C#N)C(=O)NCc2ccco2)c(C)c1	15µM*	-10	-7	11%
CCOc1cccc(-c2c(C(=O)N/N=C/c3ccsc3)nnn2-c2nonc2N)c1	-4%	-12	·	10%
C/C=C\C[C@H](C)[C@H](O)[C@H]1C(=O)N[C@@H](CC)C(=O)N(C)CC(=O)N(C)[C@@H](CC(C)C)C(=O)N[C@@H](C(C)C)C(=O)N(C)[C@@H](CC(C)C)C(=O)N[C@@H](C)C(=O)N[C@@H](C)C(=O)N(C)[C@@H](CC(C)C)C(=O)N(C)[C@@H](CC(C)C)C(=O)N(C)[C@@H](C(C)C)C(=O)N1C	·	·	0	21%
N#Cc1nc(N2CCCCC2)nc(N2CCCCC2)n1	·	-27	·	·
Cc1sc2nc(C(C)C)oc(=O)c2c1C	1%	1	-1	14%
Cc1ccsc1/C=N/NC(=O)Cc1ccc(Cl)cc1	-1%	-5	1	11%
CCc1c(C)c2ccc(OCC(=O)NCC3CCC(C(=O)O)CC3)cc2oc1=O (stereo not given)	11%	2	-1	22%
Cc1sc(NC(=O)/C=C/C(=O)O)c(C(N)=O)c1-c1ccc(C(C)(C)C)cc1	1%	-10	16	-55%
COCCN1CCC(CNCc2cn(-c3cc(C)ccc3C)nc2-c2ccccc2)C1 (stereo not given)	-13%	2	0	50µM*
Cc1cccc(NS(=O)(=O)c2ccc(Br)s2)n1	12%	6	3	11%
SMILES	ELG1 DNA repair	Giardia kill	Coupling enz	Sfp inh
Cc1cc(C(=O)N/N=C/c2ccc([N+](=O)[O-])s2)n[nH]1	16µM*	-90*	3	-4%
N#Cc1ccsc1NC(=O)c1cccc([N+](=O)[O-])c1	5.8µM*	-1	-2	40µM*
O=C(N/N=C/c1cc([N+](=O)[O-])cc(Br)c1O)C12CC3CCC(CC(C3)C1)C2	23µM*	16	11	17%
Cc1ccc(N2C(=O)CS(=O)C(c3ccccc3)C2=O)cc1C (stereo not given)	13%	-12	1	3.2µM*
Cc1ccccc1N1CCN(C(=S)c2ccc(-c3ccc([N+](=O)[O-])cc3)o2)CC1	0%	-8	1	20µM*
O=C(O)/C(=C\c1ccco1)NC(=O)c1ccccc1	24%	-8	2	-27%
COc1ccc(NC(=O)N(Cc2cc3ccc(OC)cc3[nH]c2=O)CC2CCCO2)cc1 (stereo not given)	10µM*	21	-5	12%
O=C(Nc1ccccc1)c1ccccc1NC(=O)C1CCCCC1	-7%	16	0	?
O=C(NCc1ccccc1Cl)C1CCN(C(=O)c2sccc2-n2cccc2)CC1	?	-21	4	7%
COc1ccccc1NC(=O)c1nc[nH]c1C(=O)Nc1ccccc1OC	-5%	-11	-2	56µM*
C(=C\c1ccccc1)/CSc1nnc(-c2ccncc2)n1Cc1ccco1	?	7	0	50µM*
COC(=O)c1ccc(CSc2ccc3nnc(-c4ccc(F)cc4)n3n2)o1	-6%	-7	4	-10%
CCOC(=O)c1c(NC(=O)c2c(C(=O)O)cccc2[N+](=O)[O-])sc2c1CCCC2	-9%	-1	16	18µM*
Cc1ccc(C)c(SCC(=O)N(C)CC(=O)Nc2ccc(N3CCOCC3)cc2)c1	0%	0	·	·
COc1ccc2c(c1)CC/C(=C/c1ccco1)C2=O	?	-11	1	-4%
N#Cc1cc2c(nc1SCc1ccncc1)CCC2	?	-2	5	50µM*
Cc1cc(O)c(C(C)C)cc1N=Cc1cc([N+](=O)[O-])ccc1O	10%	14	-28	14µM*
COc1ccc(N(C)C(=O)c2cc3c(s2)-c2ccc(Cl)cc2S(=O)(=O)C3)c(OC)c1	21µM*	7	2	-3%
c1ccc(Oc2nc(N3CCOCC3)nc(N3CCOCC3)n2)cc1	?	-6	3	17%
O=C(C[C@@H]1C/C=C/CC[C@@H](Cc2ccc(F)cc2)C(=O)O[C@@H](c2ccccc2)CNC1=O)NCCO	7.3µM*	13	·	·
FC(F)(F)c1ccccc1/C=N/n1c(C2CCCCC2)n[nH]c1=S	-1%	-8	-1	?
COc1cc(Br)c(CN2CCCN(C)CC2)cc1OC	1%	24	0	-2%
O=C(CN1C(=O)NC2(CCCC2)C1=O)Oc1ccc2ccc(=O)oc2c1	18%	10	·	·
CCC(C)Nc1nc(N)c([N+](=O)[O-])c(Nc2cc(OC)ccc2OC)n1 (stereo not given)	23µM*	-12	2	-12%
Cc1ccc(C(=O)OCC(=O)c2c[nH]c3ccccc23)cc1S(=O)(=O)N1CCCCC1	26µM*	-21	-2	-1%
O=C(Nc1nc2c(F)cc(F)cc2s1)C1CC(=O)N(Cc2ccco2)C1 (stereo not given)	18%	-7	-4	10µM*
